The list is not random: actives were taken first. Their share in the collection is about 3.4%.
GPR151 ag – activators of human GPR151, primary screen, cell-based, PathHunter beta-arrestin, luminescence | G-protein coupled receptor 151 (Homo sapiens), Q8TDV0 | PathHunter beta-arrestin GPR151 cells | activation, % at 11.2 µM | 1% of 650,000 active | AID 1508602, 2020; in the data active means activation above about 4.9%
Target sequence (Q8TDV0 whole entry, looked up): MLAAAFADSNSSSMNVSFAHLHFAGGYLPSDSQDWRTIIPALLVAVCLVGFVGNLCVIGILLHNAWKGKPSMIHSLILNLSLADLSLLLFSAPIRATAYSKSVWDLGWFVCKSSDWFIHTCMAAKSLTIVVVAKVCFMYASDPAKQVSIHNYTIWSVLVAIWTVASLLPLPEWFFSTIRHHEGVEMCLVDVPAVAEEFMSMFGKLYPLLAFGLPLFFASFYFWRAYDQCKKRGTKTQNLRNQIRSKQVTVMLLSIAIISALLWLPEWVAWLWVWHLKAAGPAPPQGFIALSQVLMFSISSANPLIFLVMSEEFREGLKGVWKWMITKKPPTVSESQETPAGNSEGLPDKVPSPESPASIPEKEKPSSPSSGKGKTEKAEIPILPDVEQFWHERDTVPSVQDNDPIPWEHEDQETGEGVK
MITF primary – MITF inhibitors, primary screen, biochemical, AlphaScreen, human; AID 1259374, 2018; 0.91% of 650,000 active; inhibition, % at 2.6 µM; AlphaScreen MITF homodimerization, bead proximity signal; Microphthalmia-associated transcription factor (Homo sapiens), O75030; in the data active means inhibition above about 50%
TEAD-YAP block – TEAD-YAP interaction inhibition, primary screen, TEAD-YAP interaction inhibitor project, luminescence, HEK-TIYL cells. TEAD-Gal4/YAP UAS-luciferase luminescence. inhibition, % at 9.12 µM. 1.4% of 640,000 active. AID 1259422, 2018; in the data active means inhibition above about 32%
FBW7 act – FBW7 E3 ligase activators, primary screen, biochemical, AlphaScreen, human. AlphaScreen FBW7–phospho-cyclin E peptide binding, activator screen. normalized activity (activation), % at 26.1 µM. 0.13% of 650,000 active. AID 1259310, 2017; in the data active means normalized activity above about 1.9%;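 further: purified mutant Fbw7 with reduced substrate affinity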
Large screens that a line does not name were inactive.

N#CC1=C2SCC(O)(c3ccc(F)cc3)N2C(=O)CC1c1cccc(F)c1 (configuration not stated)	TEAD-YAP block 53.7
CCOc1cc2oc(=O)cc(CC)c2cc1Cl	none
COc1ccc(C(=O)Nc2cccc(C)c2)cc1	TEAD-YAP block 66
Cc1ccc(N2C(=O)/C(=C/c3ccc(N(C)C)cc3)N=C2c2ccccc2F)c(C)c1	TEAD-YAP block 67.6
COc1ccc(/C=C2/SC(=Nc3ccccc3Cl)NC2=O)cc1	TEAD-YAP block 37
Cc1oc(C)c(C(=O)O)c1CSc1ccccc1C(=O)O	none
Cc1cc(C=C2C(=O)N(C)C(=S)N(C)C2=O)c(C)n1-c1ccc(Cl)c(C(=O)O)c1	MITF primary 68
CC(=O)OC1c2cc(C)ccc2NC(c2ccc(Cl)cc2)C1(C)C (configuration not stated)	none
O=c1cc2oc3cc(O)c(O)cc3c(-c3ccc4c(c3)OCO4)c-2cc1O	MITF primary 113.3
CCC(CC)=NNC(=O)C(=O)Nc1ccc(Cl)cc1C	none
CCCNc1nc(-c2cccc(N)c2)nc2c1ncn2-c1ccsc1	TEAD-YAP block 53
COc1cccc2sc(Nc3nc(-c4ccncc4)cs3)nc12	TEAD-YAP block 45
COc1ccc(-c2csc(NC(=O)c3cc(C)nn3C)n2)cc1	TEAD-YAP block 63
CC(C)N(CCNc1nc(Nc2ccncc2)nc2c1ncn2-c1ccsc1)C(C)C	none
Cc1nc(C)c(CC(=O)Nc2nc3c(s2)CCCC3)s1	TEAD-YAP block 40
O=C1CCCN1c1ccc(S(=O)(=O)Oc2cccc([N+](=O)[O-])c2)cc1	TEAD-YAP block 52
CCC(c1nnnn1C(C)(C)CC)N(CCO)Cc1cc2ccc(C)cc2[nH]c1=O (configuration not stated)	none
COc1cc(Nc2nccn3c(-c4ccc(N(C)C)cc4)cnc23)cc(OC)c1OC	TEAD-YAP block 55
Nc1cc(Br)c2c(c1)OCCO2	TEAD-YAP block 65.9
Cc1onc(-c2ccccc2)c1C(=O)Nc1ccc(N2CCOCC2)c2nonc12	none
CCCNS(=O)(=O)c1ccc(CN2C(=O)c3cccnc3C2=O)cc1	none
COc1ccc(NC(=O)CC2C(=O)N(C)C(=S)N2CCc2ccc(S(N)(=O)=O)cc2)cc1 (configuration not stated)	none
CCc1ccc(CNC(=O)CN2C(=O)COc3ccc(C(C)(C)C)cc32)cc1	none
CCOc1cc(Br)c(C2C(C(=O)OC)=C(C)NC3=C2C(=O)c2ccccc23)cc1OC (configuration not stated)	none
Nc1nccc(-c2ccc3nc(C4COc5ccc(C(=O)NC6CCCCC6)cc5C4)[nH]c3c2)n1 (configuration not stated)	FBW7 act 6.0
Cc1ncc(CO)c(/C=N/NC(=O)CCCOc2ccc(Cl)cc2Cl)c1O	TEAD-YAP block 55
O=C(Nc1ccc(C(=O)Oc2ccccc2)cc1)c1ccc(-c2ccccc2)cc1	none
O=C(Nc1ccc2c(c1)CN(S(=O)(=O)c1cccnc1)CC2)c1ccccc1Cl	TEAD-YAP block 46.0
Cc1cc2nc(-c3ccc(C)c(N)c3)oc2cc1C	TEAD-YAP block 36
O=C(N[C@@H]1c2ccccc2C2(CCN(C(=O)CC3CCCCC3)CC2)[C@H]1O)c1cccnc1	none
CCOC(=O)C(CC)Sc1nc2c(c(=O)n1-c1ccc(OC)cc1)SC(C)C2 (configuration not stated)	none
Cc1cccc(CN2CCN(C(=O)c3cccc(Cl)c3)CC2)c1	none
CC(C)CCNC(=O)c1c(O)c2cccc3c2n(c1=O)CCC3	none
CN(C)C(=O)c1cc(CNCc2cc(Cl)ccc2O)cc(NC(=O)c2ccccn2)c1	none
O=C1CCC(C(=O)NCc2nnc3n2CCN(Cc2cccc(Cl)c2)CC3)N1 (configuration not stated)	none
COc1ccc(CCNc2cc(N3CCN(C)CC3)ccc2[N+](=O)[O-])cc1OC	TEAD-YAP block 48
Cc1ccccc1Cn1cc(C=C2C(=O)N(C)C(=O)N(C)C2=O)c2ccccc21	none
COc1cncc(-c2cnn3ccc(Nc4ccc(N5CCOCC5)cc4)nc23)c1	TEAD-YAP block 39.0
CC(C)(C)NC(=O)COc1ccccc1[N+](=O)[O-]	none
CC12COC3(C(=O)Nc4nc5ccccc5s4)CC1CCC32C (configuration not stated)	TEAD-YAP block 67
O=C(/C=C/C=C/c1ccccc1)c1ccncc1	none
COC(=O)C1=C(O)CSC1=Nc1ccc(Cl)cc1Cl	none
